This passage reports outcome and AC50 results from PubChem BioAssay (EPA / NIEHS).

Assay [1] addresses cAMP-dependent protein kinase catalytic subunit alpha (Homo sapiens) (UniProt P17612). The assay is described as follows: NVS_ENZ_hPKA: NovaScreen (NVS) Enzymatic Assay for human Protein Kinase A (PKA) (AID 2283192). The procedure, abridged: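 Recombinant human PKA with specific fluorescent substrate, product separated by electrophoretic mobility shift, read 1 h after dosing. Primary screen at 25 uM in duplicate; actives then run in concentration-response up to 50 uM, activity relative to DMSO.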

Assay [2] has as its target human Protein Tyrosine Phosphatase Non-receptor Type 1 (PTPN1), PTPN1 (gene 5770) (UniProt P18031). The assay is described as follows: NVS_ENZ_hPTPN1: NovaScreen (NVS) Enzymatic Assay for human Protein Tyrosine Phosphatase Non-receptor Type 1 (PTPN1) (AID 2283201). The procedure, abridged: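 Cell-free fluorogenic-substrate activity assay on recombinant enzyme, read 1.33 h after dosing by fluorescence and electrophoretic mobility shift; loss of signal vs DMSO baseline. Primary screen in duplicate at 25 uM, hits then run in concentration-response up to 50 uM.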

In assay [3] the target is Tyrosine-protein phosphatase non-receptor type 12 (Homo sapiens) (UniProt Q05209). The assay is described as follows: NVS_ENZ_hPTPN12: NovaScreen (NVS) Enzymatic Assay for human Protein Tyrosine Phosphatase Non-receptor Type 12 (PTPN12) (AID 2283204). The procedure, abridged:
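Single-concentration duplicates (25 uM) preceded singleton concentration-response up to 50 uM for chemicals passing threshold. Cell-free recombinant PTPN12 activity was read 1.33 h after dosing via fluorescence after mobility-shift separation; loss of signal versus DMSO.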

The target in assay [4] is Tyrosine-protein phosphatase non-receptor type 13 (Homo sapiens) (UniProt Q12923). The assay is described as follows: NVS_ENZ_hPTPN13: NovaScreen (NVS) Enzymatic Assay for human Protein Tyrosine Phosphatase Non-receptor Type 13 (PTPN13) (AID 2283205). The procedure, abridged: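 Cell-free assay of recombinant human PTPN13 with a fluorescent substrate, product separated by electrophoretic mobility shift and read 0.5 h after dosing. Primary screen at 25 uM in duplicate, then concentration-response up to 50 uM. Loss of signal fitted against DMSO.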

For assay [5], the target named is human Protein Tyrosine Phosphatase Non-receptor Type 9 (PTPN9), PTPN9 (gene 5780) (UniProt P43378). Put plainly: NVS_ENZ_hPTPN9: NovaScreen (NVS) Enzymatic Assay for human Protein Tyrosine Phosphatase Non-receptor Type 9 (PTPN9) (AID 2283209). Summed up:
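Sf9-expressed enzyme in a cell-free assay, fluorescence read 1.33 h after dosing with mobility-shift separation of substrate and product. Tested at 25 uM in duplicate, then up to 50 uM; signal loss versus DMSO.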

The target of assay [6] is human Protein Tyrosine Phosphatase Receptor Type B (PTPRB), PTPRB (gene 5787) (UniProt P23467). The assay is described as follows: NVS_ENZ_hPTPRB: NovaScreen (NVS) Enzymatic Assay for human Protein Tyrosine Phosphatase Receptor Type B (PTPRB) (AID 2283211). The procedure, abridged:
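Recombinant human PTPRB with a fluorescent substrate, product separated by electrophoretic mobility shift; read 1 h after dosing. Primary screen in duplicate at 25 uM; actives then retested in concentration series; loss of signal versus DMSO.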

The target of assay [7] is human Protein Tyrosine Phosphatase Receptor Type F (PTPRF), PTPRF (gene 5792) (UniProt P10586). The assay is described as follows: NVS_ENZ_hPTPRF: NovaScreen (NVS) Enzymatic Assay for human Protein Tyrosine Phosphatase Receptor Type F (PTPRF) (AID 2283213). The procedure, abridged:
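Cell-free fluorescence enzyme assay with recombinant protein and substrate; product separated by electrophoretic mobility shift. Read 1 h after dosing, single 25 uM duplicate screen, then concentration-response up to 50 uM; loss of signal vs DMSO.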

Assay [8] deals with human Protein Tyrosine Phosphatase Receptor Type M (PTPRM), PTPRM (gene 5797) (UniProt P28827). The assay is described as follows: NVS_ENZ_hPTPRM: NovaScreen (NVS) Enzymatic Assay for human Protein Tyrosine Phosphatase Receptor Type M (PTPRM) (AID 2283215). Summed up:
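Cell-free recombinant PTPRM with fluorogenic substrate; product separated from substrate by electrophoretic mobility shift and read by fluorescence, 1.33 h after dosing. Primary screen single concentration (25 uM) in duplicate; actives retested in concentration series; loss of signal versus DMSO.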

For assay [9], the target named is human Protein Phosphatase, Mg2+/Mn2+ Dependent 1A (PPM1A), PPM1A (gene 5494) (UniProt P35813). Put plainly: NVS_ENZ_hPPM1A: NovaScreen (NVS) Enzymatic Assay for human Protein Phosphatase, Mg2+/Mn2+ Dependent 1A (PPM1A) (AID 2283198). The procedure, abridged:
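Cell-free recombinant PPM1A phosphatase assay with fluorescent substrate, read 1 h after dosing by electrophoretic mobility shift. Chemicals screened in duplicate at 25 uM, then in concentration-response up to 50 uM; loss of activity versus DMSO.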

Assay [10] deals with human Phosphodiesterase 10 (PDE10), PDE10A (gene 10846) (UniProt Q9Y233). Put plainly: NVS_ENZ_hPDE10: NovaScreen (NVS) Enzymatic Assay for human Phosphodiesterase 10 (PDE10) (AID 2283195). The procedure, abridged:
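Recombinant human PDE10 with fluorescent substrate, 1 h, product separated by electrophoretic mobility shift. Loss of enzyme activity fitted against DMSO; initial screen 25 uM in duplicate, actives run to 50 uM maximum.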

The target of assay [11] is Serine/threonine-protein phosphatase PP1-alpha catalytic subunit (Homo sapiens) (UniProt P62136). Put plainly: NVS_ENZ_hPPP1CA: NovaScreen (NVS) Enzymatic Assay for human Protein Phosphatase 1 Aatalytic subunit Alpha (PPP1CA) (AID 2283200). The procedure, abridged: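 Recombinant enzyme activity read by fluorescence with electrophoretic mobility shift separating substrate from product, 1.33 h after dosing; loss of signal vs DMSO baseline. Primary screen in duplicate at 25 uM; actives retested in concentration-response up to 50 uM.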

The target of assay [12] is Tyrosine-protein phosphatase non-receptor type 11 (Homo sapiens) (UniProt Q06124). Put plainly: NVS_ENZ_hPTPN11: NovaScreen (NVS) Enzymatic Assay for human Protein Tyrosine Phosphatase Non-receptor Type 11 (PTPN11) (AID 2283202). The procedure, abridged:
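Recombinant human PTPN11 activity on a fluorescent substrate, with substrate/product separated by electrophoretic mobility shift; read 0.5 h after dosing, loss of signal vs DMSO. Duplicate 25 uM screen, then concentration-response up to 50 uM.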

Assay [13] deals with Tyrosine-protein phosphatase non-receptor type 14 (Homo sapiens) (UniProt Q15678). The assay is described as follows: NVS_ENZ_hPTPN14: NovaScreen (NVS) Enzymatic Assay for human Protein Tyrosine Phosphatase Non-receptor Type 14 (PTPN14) (AID 2283206). Summed up:
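Cell-free recombinant human PTPN14 with fluorescent substrate, read 0.5 h after dosing by fluorescence and electrophoretic mobility shift separating substrate from product. Primary screen at 25 uM in duplicate; hits run to 50 uM maximum; loss of signal versus DMSO.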

Assay [14] concerns the target human Protein Tyrosine Phosphatase Non-receptor Type 4 (PTPN4), PTPN4 (gene 5775) (UniProt P29074). Put plainly: NVS_ENZ_hPTPN4: NovaScreen (NVS) Enzymatic Assay for human Protein Tyrosine Phosphatase Non-receptor Type 4 (PTPN4) (AID 2283208). Summed up: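 Cell-free assay of PTPN4 expressed in Sf9 cells, using a fluorescent substrate with product separated by mobility shift; read 1.33 h after dosing. Single-point screen at 25 uM, then concentration-response up to 50 uM. Loss of signal relative to DMSO.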

Assay [15] has as its target human Phosphoinositide 3-kinase alpha (PI3Ka), PIK3CA (gene 5290) (UniProt P42336). The assay is described as follows: NVS_ENZ_hPI3Ka: NovaScreen (NVS) Enzymatic Assay for human Phosphoinositide 3-kinase alpha (PI3Ka) (AID 2283196). Summed up:
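Duplicate single-point screen (25 uM), then singleton dose-response (max 50 uM) for compounds meeting the threshold. Cell-free kinase reaction, 1 h; fluorescent mobility-shift readout.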

In assay [16] the target is human Rho Associated Coiled-coil Containing Protein Kinase 1 (ROCK1), ROCK1 (gene 6093) (UniProt Q13464). The assay is described as follows: NVS_ENZ_hROCK1: NovaScreen (NVS) Enzymatic Assay for human Rho Associated Coiled-coil Containing Protein Kinase 1 (ROCK1) (AID 2283214). Summed up:
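Cell-free recombinant human ROCK1 activity assay; fluorescent substrate and product separated by electrophoretic mobility shift, read 1 h after dosing. Screened in duplicate at 25 uM; loss of signal versus DMSO baseline scored as inhibition.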

Assay [17] concerns the target human Sirtuin 3 (SIRT3), SIRT3 (gene 23410) (UniProt Q9NTG7). The assay is described as follows: NVS_ENZ_hSIRT3: NovaScreen (NVS) Enzymatic Assay for human Sirtuin 3 (SIRT3) (AID 2283222). Summed up:
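Cell-free enzyme assay with recombinant protein and fluorescent substrate, product separated by electrophoretic mobility shift; read 1 hour after dosing. Screened in duplicate at 25 uM, then singleton concentration-response up to 50 uM; loss of signal versus DMSO.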

Results filed as inconclusive are left out. Active and inactive are the calls of the source. How the source made its calls: active means hit-call score of the fitted dose curve at least 0.9, where 1 is the maximum; inconclusive means response in the unintended direction; inactive means score below 0.9.

Chain of Tyrosine-protein phosphatase non-receptor type 13 (Homo sapiens) (Q12923 whole entry, looked up): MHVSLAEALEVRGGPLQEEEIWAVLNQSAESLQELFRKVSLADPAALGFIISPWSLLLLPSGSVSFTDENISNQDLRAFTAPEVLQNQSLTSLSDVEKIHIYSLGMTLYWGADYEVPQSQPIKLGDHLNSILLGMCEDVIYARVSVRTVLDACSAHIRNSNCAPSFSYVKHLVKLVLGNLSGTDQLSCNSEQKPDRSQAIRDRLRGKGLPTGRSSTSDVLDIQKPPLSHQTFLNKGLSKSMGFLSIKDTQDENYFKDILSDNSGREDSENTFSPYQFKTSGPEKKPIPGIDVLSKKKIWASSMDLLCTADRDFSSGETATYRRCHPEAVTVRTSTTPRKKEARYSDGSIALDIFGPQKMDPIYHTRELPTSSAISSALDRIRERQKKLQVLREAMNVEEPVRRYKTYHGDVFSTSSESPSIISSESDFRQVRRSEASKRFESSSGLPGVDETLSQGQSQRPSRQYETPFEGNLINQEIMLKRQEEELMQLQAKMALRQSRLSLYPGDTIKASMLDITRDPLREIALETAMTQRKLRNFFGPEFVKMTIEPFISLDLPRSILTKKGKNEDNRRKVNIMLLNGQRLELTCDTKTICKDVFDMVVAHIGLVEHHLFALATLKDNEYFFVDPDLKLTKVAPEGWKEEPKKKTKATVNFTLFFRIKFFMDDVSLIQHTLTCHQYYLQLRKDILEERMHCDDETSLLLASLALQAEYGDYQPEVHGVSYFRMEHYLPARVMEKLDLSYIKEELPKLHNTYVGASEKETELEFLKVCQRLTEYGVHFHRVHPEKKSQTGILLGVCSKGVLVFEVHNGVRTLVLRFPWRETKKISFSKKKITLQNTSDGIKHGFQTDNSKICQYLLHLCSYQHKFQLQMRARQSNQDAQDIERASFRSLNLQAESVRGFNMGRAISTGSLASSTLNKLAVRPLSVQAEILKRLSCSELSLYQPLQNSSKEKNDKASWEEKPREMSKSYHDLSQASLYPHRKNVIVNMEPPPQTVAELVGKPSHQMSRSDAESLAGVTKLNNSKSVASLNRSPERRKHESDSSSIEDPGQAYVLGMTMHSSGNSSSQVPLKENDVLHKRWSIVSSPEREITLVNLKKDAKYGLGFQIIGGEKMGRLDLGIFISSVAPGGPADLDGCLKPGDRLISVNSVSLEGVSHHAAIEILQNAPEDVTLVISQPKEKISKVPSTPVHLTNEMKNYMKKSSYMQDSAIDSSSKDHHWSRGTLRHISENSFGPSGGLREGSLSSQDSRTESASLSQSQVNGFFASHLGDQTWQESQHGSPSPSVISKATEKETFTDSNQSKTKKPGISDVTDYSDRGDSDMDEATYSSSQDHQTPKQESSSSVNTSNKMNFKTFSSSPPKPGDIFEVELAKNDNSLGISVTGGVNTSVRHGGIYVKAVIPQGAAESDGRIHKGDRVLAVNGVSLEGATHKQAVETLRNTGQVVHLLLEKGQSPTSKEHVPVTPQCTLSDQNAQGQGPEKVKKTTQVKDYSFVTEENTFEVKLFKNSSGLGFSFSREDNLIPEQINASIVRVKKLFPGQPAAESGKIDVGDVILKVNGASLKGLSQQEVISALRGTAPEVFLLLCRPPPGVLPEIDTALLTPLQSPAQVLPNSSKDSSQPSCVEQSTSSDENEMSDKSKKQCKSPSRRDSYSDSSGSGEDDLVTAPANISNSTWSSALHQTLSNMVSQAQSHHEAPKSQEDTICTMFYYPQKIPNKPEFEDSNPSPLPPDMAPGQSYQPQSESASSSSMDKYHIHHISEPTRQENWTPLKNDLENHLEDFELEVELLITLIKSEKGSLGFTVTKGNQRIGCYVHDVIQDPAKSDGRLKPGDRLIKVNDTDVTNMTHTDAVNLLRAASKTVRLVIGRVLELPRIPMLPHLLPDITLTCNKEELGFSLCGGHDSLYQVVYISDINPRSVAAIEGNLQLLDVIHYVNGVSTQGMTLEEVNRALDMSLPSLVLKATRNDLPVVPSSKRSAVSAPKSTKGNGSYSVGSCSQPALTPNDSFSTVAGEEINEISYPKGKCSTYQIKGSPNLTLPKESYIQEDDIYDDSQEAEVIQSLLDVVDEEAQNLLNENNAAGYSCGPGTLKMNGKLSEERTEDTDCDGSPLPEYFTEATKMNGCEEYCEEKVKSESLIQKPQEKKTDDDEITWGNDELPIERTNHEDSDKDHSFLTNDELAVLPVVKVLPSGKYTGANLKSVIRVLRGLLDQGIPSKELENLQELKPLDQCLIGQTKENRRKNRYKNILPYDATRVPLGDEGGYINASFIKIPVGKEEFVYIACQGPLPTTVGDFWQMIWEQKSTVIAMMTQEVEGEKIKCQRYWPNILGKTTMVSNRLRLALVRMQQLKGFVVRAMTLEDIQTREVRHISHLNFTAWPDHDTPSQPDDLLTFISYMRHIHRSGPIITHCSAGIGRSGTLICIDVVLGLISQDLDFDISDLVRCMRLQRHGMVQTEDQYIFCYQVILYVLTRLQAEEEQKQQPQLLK
Chain of human Rho Associated Coiled-coil Containing Protein Kinase 1 (ROCK1), ROCK1 (gene 6093) (Q13464 whole entry, looked up): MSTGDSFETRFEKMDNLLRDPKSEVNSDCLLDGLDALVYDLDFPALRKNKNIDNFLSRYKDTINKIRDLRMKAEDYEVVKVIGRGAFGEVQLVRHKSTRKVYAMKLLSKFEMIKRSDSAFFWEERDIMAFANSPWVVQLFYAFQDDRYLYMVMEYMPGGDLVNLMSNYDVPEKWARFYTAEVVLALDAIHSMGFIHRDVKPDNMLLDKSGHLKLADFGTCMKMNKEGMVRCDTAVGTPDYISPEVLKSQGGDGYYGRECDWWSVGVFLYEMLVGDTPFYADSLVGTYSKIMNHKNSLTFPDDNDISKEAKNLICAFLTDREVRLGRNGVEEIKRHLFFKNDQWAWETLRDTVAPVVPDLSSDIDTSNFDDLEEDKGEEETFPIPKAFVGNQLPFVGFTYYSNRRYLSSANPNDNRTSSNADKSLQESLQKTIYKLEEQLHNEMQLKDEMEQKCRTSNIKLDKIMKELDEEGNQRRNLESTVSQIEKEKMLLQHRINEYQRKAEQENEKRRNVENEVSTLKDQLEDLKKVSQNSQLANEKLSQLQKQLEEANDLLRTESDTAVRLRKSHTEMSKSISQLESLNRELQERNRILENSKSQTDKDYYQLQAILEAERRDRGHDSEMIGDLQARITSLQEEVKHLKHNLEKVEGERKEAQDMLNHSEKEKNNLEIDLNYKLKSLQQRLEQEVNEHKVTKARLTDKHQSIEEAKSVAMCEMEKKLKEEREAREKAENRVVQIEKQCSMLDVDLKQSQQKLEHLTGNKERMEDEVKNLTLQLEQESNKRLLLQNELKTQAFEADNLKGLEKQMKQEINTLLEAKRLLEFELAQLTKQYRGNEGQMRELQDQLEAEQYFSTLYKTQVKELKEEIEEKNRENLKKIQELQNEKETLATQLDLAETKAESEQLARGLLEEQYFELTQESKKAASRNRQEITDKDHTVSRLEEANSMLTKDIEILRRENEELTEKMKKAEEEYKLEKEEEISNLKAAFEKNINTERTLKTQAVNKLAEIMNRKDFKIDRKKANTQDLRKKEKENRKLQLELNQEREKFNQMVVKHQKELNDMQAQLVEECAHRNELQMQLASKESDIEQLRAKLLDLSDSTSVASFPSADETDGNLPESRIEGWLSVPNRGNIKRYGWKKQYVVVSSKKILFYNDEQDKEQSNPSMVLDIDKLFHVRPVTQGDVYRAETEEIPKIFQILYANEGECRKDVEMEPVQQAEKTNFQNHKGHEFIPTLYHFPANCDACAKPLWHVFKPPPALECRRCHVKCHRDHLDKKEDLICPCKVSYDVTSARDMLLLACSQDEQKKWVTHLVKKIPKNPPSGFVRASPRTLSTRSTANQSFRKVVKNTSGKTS
Chain of human Phosphoinositide 3-kinase alpha (PI3Ka), PIK3CA (gene 5290) (P42336 whole entry, looked up): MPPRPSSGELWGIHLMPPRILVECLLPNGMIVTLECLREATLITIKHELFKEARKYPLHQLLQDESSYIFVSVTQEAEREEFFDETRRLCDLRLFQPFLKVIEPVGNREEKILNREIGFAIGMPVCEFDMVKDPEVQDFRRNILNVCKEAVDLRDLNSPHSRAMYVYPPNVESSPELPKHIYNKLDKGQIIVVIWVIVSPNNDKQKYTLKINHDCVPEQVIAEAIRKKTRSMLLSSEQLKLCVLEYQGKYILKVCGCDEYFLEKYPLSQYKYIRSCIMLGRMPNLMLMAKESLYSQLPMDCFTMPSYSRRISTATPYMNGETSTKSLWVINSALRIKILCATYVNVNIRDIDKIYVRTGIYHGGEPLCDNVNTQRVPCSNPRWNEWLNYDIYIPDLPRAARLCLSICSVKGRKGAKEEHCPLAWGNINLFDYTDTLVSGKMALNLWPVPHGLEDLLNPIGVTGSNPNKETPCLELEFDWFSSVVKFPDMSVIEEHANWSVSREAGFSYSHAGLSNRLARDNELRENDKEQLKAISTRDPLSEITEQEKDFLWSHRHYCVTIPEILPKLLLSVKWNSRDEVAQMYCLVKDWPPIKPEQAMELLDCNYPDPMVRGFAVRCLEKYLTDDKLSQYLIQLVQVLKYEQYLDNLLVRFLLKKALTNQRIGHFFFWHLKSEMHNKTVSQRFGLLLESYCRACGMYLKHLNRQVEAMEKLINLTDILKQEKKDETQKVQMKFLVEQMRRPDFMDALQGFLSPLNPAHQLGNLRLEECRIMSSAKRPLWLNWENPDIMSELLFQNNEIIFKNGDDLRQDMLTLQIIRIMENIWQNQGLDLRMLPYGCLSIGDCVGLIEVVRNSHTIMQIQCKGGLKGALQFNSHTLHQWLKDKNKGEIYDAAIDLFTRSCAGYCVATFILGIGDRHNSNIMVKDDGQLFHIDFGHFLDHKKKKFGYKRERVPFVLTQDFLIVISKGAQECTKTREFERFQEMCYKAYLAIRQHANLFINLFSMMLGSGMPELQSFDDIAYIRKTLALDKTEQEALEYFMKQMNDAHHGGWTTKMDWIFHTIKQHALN

Broadly, the AC50 is the midpoint of the concentration-response curve, whichever way the signal moves. As to `CN(C)c1ccc(N=NS(=O)(=O)O)cc1`, the molecule was called inactive in [1], in [2], in assay [5], in assay [6], in assay [7] and in [8]. The AC50 in assay [3] was 12.5 µM (active); in assay [4], 16.4 µM (active).
In the case of `O=c1[nH]c2ccc(S(=O)CCN3CCC(Cc4ccc(F)cc4)CC3)cc2o1` (stereo unspecified), the result in assay [9] was inactive.
In the case of `Nc1nc2ncc(CNc3ccc(C(=O)N[C@@H](CCC(=O)O)C(=O)O)cc3)nc2c(=O)[nH]1`, the molecule was called inactive in assay [10]. The AC50 in assay [11] was 8.97 µM (active); in assay [12] it was 30.2 µM (active); in [13] it was 14.9 µM (active); in assay [14], 41.9 µM (active).
On to `O=C(O)CC(O)C(=O)O` (stereo unspecified), for which the molecule was classed as inactive in assay [10]. In addition, the AC50 in assay [14] was 39.2 µM (active).
In the case of `COc1ccc2sc(C(=O)Nc3nnn[nH]3)c(OC(C)C)c2c1`, the AC50 in [1] is 13.2 µM (active); in [15], 0.192 µM (active); in [16], 7.67 µM (active).
Take `O=C(O)c1cc(N=Nc2ccc(S(=O)(=O)Nc3ccccn3)cc2)ccc1O`: the molecule was classed as inactive in assay [1], in [15], in assay [12], in assay [3], in [4] and in assay [13]. Further, the molecule was called inactive in assay [14], in [5], in assay [7] and in [8]. Also, the concentration at half-maximal activity (AC50) in assay [10] was 5.28 µM (active).
Turning to `CC(C)c1cccc(C(C)C)c1N1C(=O)c2ccc(O)cc2C1=O`, in assay [15], the AC50 was 0.533 µM (active). The molecule was called inactive in [2], in assay [3], in [13] and in [6].
As to `O=C(O)CCN(C1(C(=O)NO)CCCC1)S(=O)(=O)c1ccc(Oc2ccc(F)cc2)cc1`, the result in [9] and in [16] was inactive.
In the case of `CCN(C(=O)c1cc(C)cc(OC[C@H](C)Nc2ccncc2)c1)C(C)C`, the molecule was classed as inactive in assay [9].
As for `COCCOCCOCCOC`, the molecule was called inactive in assay [11] and in assay [16].
Turning to `O=c1n(CC2CO2)c(=O)n(CC2CO2)c(=O)n1CC1CO1` (stereo unspecified), the call in assay [11] was inactive.
As for `CCCCCCCCCCCCc1ccccc1`, in [2], the result was inactive.
On to `O=C(CCCCCCCCc1cccnc1)N1CCC(C=C(c2ccccc2)c2ccccc2)CC1`, for which the molecule was classed as inactive in assay [12].
`Cc1[nH]cnc1C[C@H]1CCc2c(C)c3ccccc3n2C1=O`: the molecule was called inactive in assay [3] and in assay [17].
Regarding `CCC(C)(C)C(=O)O[C@H]1C[C@@H](C)C=C2C=C[C@H](C)[C@H](CC[C@@H]3C[C@@H](O)CC(=O)O3)[C@H]21`, in assay [3], the AC50 is 33.5 µM (active).
With `CNS(=O)(=O)c1cc(C(=O)N2CCC(CCN3C4CCC3CC(n3c(C)nc5ccccc53)C4)(c3cccc(F)c3)CC2)c(Cl)cc1F` (stereo unspecified), the molecule was called inactive in assay [4].
For `COC(=O)c1c(Cl)c(Cl)c(C(=O)OC)c(Cl)c1Cl`, the call in assay [16] was inactive.
Take `O=P(OC(CCl)CCl)(OC(CCl)CCl)OC(CCl)CCl`: the outcome in [8] was inactive.
With `Nc1ccc(Nc2ccccc2)cc1`, the AC50 in assay [8] was 15.8 µM (active).
`CC1(C)C(=O)N(Br)C(=O)N1Br`: the call in [17] was inactive.
